# Measurements reported in PubChem BioAssay (NCATS).
# Results filed as inconclusive are left out. The source made the active and inactive calls. Calls come from the whole dose curve; as a rule, active = well fitted inhibition curve with a large enough effect; inconclusive = small, poorly fitted or top-dose-only effect; inactive = flat fitted curve, though single readings scatter.
# Tested on: HACAT
# Assay: qHTS assay to identify novel small-molecules to repurpose for Merkel cell carcinoma treatment (AID 1296009); note: nearly all actives have a fitted effect of over 60% in size
# Conditions: MCC and control cell lines, CellTiter-Glo viability, 72 h; at 44.8 µM (top of the series) unless noted
# In short: (§1)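 Luminescence from CellTiter-Glo, read 10 min after addition at room temperature, reported viability following a 72 hr, 37 degree celsius treatment with NPC or MIPE compounds in titration; values normalized to plate controls.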
row,Structure (SMILES),outcome
1,Oc1ccc2ccccc2c1SSc1c(O)ccc2ccccc12,inactive; activator
2,Nc1ccn([C@@H]2O[C@H](CO)[C@@H](O)C2O)c(=O)n1 (stereo partly drawn),inactive
3,O=C(c1ccccc1)c1ccc2n1CCC2C(=O)O (stereo not drawn),inactive
4,CCOC(=O)C(C)Oc1cccc2c(=O)n(CC(=O)Nc3ccc4c(c3)OCCO4)ccc12 (stereo not drawn),inactive
5,CC[C@]1(O)C[C@H]2CN(CCc3c([nH]c4ccccc34)[C@@](C(=O)OC)(c3cc4c(cc3OC)N(C=O)[C@H]3[C@@](O)(C(=O)OC)[C@H](OC(C)=O)[C@]5(CC)C=CCN6CC[C@]43[C@@H]65)C2)C1,inactive
6,Clc1ccc2c(N3CCN(CCCN4CCN(c5ccnc6cc(Cl)ccc56)CC4)CC3)ccnc2c1,inactive [at 17.4 µM]
7,CC(C)(S)[C@@H](N)C(=O)O,inactive
8,O=c1oc2cc(O)ccc2s1,inactive
9,C[C@@H](c1ncncc1F)[C@](O)(Cn1cncn1)c1ccc(F)cc1F,inactive
10,CC(C)[N+]1(C)[C@@H]2CC[C@H]1CC(OC(=O)C(CO)c1ccccc1)C2 (stereo partly drawn),inactive
11,Cc1ccc(S(=O)(=O)NC(=O)NN2CC3CCCC3C2)cc1 (stereo not drawn),inactive
12,O=C(CCc1ccc(O)cc1)c1c(O)cc(O)cc1O,inactive
13,Cc1cccc(-c2[nH]ncc2-c2ccc3ncccc3n2)n1,inactive
14,CCCOc1ccc2nc(NC(=O)OC)[nH]c2c1,inactive
15,O=c1c(O)c(-c2ccc(O)cc2O)oc2cc(O)cc(O)c12,inactive
16,N=C(N=C(N)N)N1CCOCC1,inactive
17,O=c1c(O)c(-c2cc(O)c(O)c(O)c2)oc2cc(O)cc(O)c12,inactive
18,O=P(O)(O)C(O)(Cn1ccnc1)P(=O)(O)O,inactive [at 17.4 µM]

# Tested on: HEK293T
# Assay: as above
# Conditions: MCC and control cell lines, CellTiter-Glo viability, 72 h; at 44.8 µM (top of the series) unless noted
# In short: as §1
row,Structure (SMILES),outcome
1,Nc1ccn([C@@H]2O[C@H](CO)[C@@H](O)C2O)c(=O)n1 (stereo partly drawn),inactive
2,CC1(C)C(=O)N(CCN2CCC(C(=O)c3ccc(F)cc3)CC2)c2ccccc21,inactive
3,C[C@]12CCC(=O)C=C1CC[C@@H]1[C@H]2[C@@H](O)C[C@@]2(C)[C@H]1CC[C@]2(O)C(=O)CO,inactive
4,Clc1ccc2c(N3CCN(CCCN4CCN(c5ccnc6cc(Cl)ccc56)CC4)CC3)ccnc2c1,inactive [at 17.4 µM]
5,O=C1NC(=O)C(c2ccccc2[N+](=O)[O-])=C1Nc1ccc(O)c(Cl)c1,inactive
